Targets with a hit are over-represented here; the source holds about 8,800 in all. About 0.5% of all pairs of compound and target were hits.
Legend:
Assay in all cases: log2 fold change, soluble protein after heating vs DMSO (PISA); higher = thermal stabilisation; K562 lysate, 10 uM; active = over 0.2 and 3.5 SD of the protein, either way, in both replicates (recomputed)
[1] = compound: C#Cc1cccc(Nc2ncnc3cc(OCCOC)c(OCCOC)cc23)c1 [erlotinib]
Method in brief: (§1)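 A 30 min treatment with 10 μM compound was applied to crude K562 extract at 1 mg/mL protein in PBS pH 7.4 with 1 mM MgCl2. Heating for 3 min spanned 48°C-58°C, after which aliquots were pooled, adjusted to 0.5% NP-40 at 4°C and spun at 21,000xg for 90 min. TMTpro 16plex LC-MS/MS of the supernatant, with channel sums equalised, gave values recorded as log-two fold change in thermal stability against solvent controls, from duplicates.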

[2] = compound: C/C(=N\NC(=O)C1=CC(=CC=C1)S(=O)(=O)N2CCOCC2)/C3=C(C=CC(=C3)Cl)O
Method in brief: as §1

[3] = compound: C1=CC(=CC=C1C2=NC3=C(N2)C=C(C=C3)C(=O)N)OC4=CC=C(C=C4)Cl
Method in brief: as §1

[4] = compound: C1=CC2=C(C=CC(=C2)/C=C\3/C(=O)NC(=NCC4=CC=CS4)S3)N=C1
Method in brief: as §1

[5] = compound: C1=CC2=NC=CN=C2C=C1/C=C/3\C(=O)NC(=O)S3
Method in brief: as §1

[6] = compound: C1=CC=C(C=C1)C2=NC(=C(N2)C3=CC=NC=C3)C4=CC(=C(C=C4)Cl)O
Method in brief: as §1

[7] = compound: C1=CC=C2C(=C1)C3=NNC4=CC=CC(=C43)C2=O
Method in brief: as §1

[8] = compound: C1CCN(C1)C(=O)NC2=CC=CC(=C2)NC3=NC=C(C(=N3)NCCC4=CN=CN4)Br
Method in brief: as §1

[9] = compound: C1CN(CCC1(CC2=CC=C(C=C2)Cl)N)C3=NC=NC4=C3C=CN4
Method in brief: as §1

[10] = compound: C1COCCN1CCN2C3=CC=CC=C3N=C2NC(=O)C4=CC(=CC=C4)[N+](=O)[O-] [IRAK-1-4 Inhibitor I]
Method in brief: as §1

Measured: log2 fold change

MOCS3 (UniProt O95396)
Sequence of UniProt O95396 (O95396 whole entry, looked up): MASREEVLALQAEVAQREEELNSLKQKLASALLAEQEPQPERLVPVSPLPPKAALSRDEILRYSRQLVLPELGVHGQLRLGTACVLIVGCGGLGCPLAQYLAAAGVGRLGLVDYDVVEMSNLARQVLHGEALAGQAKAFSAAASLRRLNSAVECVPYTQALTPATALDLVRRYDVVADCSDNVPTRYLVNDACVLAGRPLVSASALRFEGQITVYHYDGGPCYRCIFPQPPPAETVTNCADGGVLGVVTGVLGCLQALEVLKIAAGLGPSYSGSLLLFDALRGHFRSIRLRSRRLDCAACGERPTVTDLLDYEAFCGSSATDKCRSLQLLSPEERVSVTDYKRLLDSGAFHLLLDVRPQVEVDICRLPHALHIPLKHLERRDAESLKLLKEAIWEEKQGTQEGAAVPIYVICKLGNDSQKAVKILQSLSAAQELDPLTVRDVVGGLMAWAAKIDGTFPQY
inactive: [1] 0.047 | [2] 0.01 | [3] -0.033 | [4] -0.135 | [5] -0.011 | [6] -0.003 | [7] -0.02 | [8] 0.143 | [9] -0.07 | [10] 0.049

MAPK14 isoform 2 (UniProt Q16539)
Sequence of UniProt Q16539 (Q16539 whole entry, looked up): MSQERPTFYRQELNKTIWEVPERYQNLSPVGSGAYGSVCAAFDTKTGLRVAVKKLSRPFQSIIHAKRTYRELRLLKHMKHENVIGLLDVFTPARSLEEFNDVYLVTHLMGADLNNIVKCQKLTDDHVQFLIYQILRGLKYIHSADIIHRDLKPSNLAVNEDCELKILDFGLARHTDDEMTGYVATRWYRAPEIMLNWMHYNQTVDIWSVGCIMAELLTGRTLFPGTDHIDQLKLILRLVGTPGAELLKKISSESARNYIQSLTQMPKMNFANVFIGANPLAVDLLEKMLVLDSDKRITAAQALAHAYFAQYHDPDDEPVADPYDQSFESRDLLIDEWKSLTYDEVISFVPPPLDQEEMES
inactive: [1] -0.004 | [2] 0.011 | [3] -0.049 | [4] 0.016 | [5] 0.017 | [6] 0.633 | [7] -0.045 | [8] -0.02 | [9] 0.059 | [10] -0.015

MAST4 (UniProt O15021)
inactive: [1] -0.019 | [2] -0.026 | [3] -0.031 | [4] 0.027 | [5] -0.044 | [6] 0.01 | [8] 0.149 | [9] -0.011 | [10] -0.008
active: [7] 0.384

MED8 isoform 2 (UniProt Q96G25)
inactive: [1] 0.017 | [2] 0.007 | [3] -0.001 | [4] 0.021 | [5] 0.027 | [6] 0.008 | [7] 0 | [8] 0.014 | [9] 0.088 | [10] -0.005

KIFC1 (UniProt Q9BW19)
inactive: [1] 0.003 | [2] 0.061 | [3] 0.011 | [4] -0.002 | [5] -0.048 | [6] 0.011 | [7] -0.012 | [8] -0.009 | [9] 0.025 | [10] -0.023

MAP2K4 isoform 2 (UniProt P45985)
Sequence of UniProt P45985 (P45985 whole entry, looked up): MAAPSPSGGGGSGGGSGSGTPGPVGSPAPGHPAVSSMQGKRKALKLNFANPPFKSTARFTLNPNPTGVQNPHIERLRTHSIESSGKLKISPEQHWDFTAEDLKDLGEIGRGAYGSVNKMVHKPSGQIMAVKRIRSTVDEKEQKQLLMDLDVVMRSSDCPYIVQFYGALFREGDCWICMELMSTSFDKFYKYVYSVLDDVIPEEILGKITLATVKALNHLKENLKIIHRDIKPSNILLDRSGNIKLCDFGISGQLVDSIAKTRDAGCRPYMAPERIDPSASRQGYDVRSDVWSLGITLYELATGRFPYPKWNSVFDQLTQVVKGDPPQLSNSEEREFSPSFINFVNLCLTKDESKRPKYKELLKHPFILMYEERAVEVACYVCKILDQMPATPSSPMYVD
inactive: [1] 0.035 | [2] -0.069 | [3] -0.035 | [4] -0.003 | [5] -0.001 | [6] 0.06 | [7] 0.283 | [8] 0.039 | [9] -0.058 | [10] 0.048

LAGE3 (UniProt Q14657)
inactive: [1] 0.028 | [3] 0.074 | [4] -0.008 | [5] -0.092 | [6] -0.018 | [7] 0.091 | [8] 0 | [9] 0.022 | [10] 0.06
active: [2] 0.342

KNOP1 (UniProt Q1ED39)
Sequence of UniProt Q1ED39 (Q1ED39 whole entry, looked up): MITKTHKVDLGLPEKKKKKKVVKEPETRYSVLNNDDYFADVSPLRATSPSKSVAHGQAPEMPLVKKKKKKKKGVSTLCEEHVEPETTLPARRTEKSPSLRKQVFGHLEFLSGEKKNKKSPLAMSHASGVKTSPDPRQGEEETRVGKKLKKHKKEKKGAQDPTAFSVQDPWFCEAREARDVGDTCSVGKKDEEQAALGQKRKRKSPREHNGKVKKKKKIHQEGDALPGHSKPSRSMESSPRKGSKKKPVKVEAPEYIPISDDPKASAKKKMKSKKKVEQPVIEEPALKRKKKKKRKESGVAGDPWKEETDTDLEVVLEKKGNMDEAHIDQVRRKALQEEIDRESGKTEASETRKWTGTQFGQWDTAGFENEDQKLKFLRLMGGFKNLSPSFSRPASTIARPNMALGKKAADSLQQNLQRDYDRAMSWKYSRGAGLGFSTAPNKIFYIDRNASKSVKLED
inactive: [1] -0.018 | [2] -0.011 | [3] -0.006 | [4] -0.176 | [5] 0.019 | [6] 0.008 | [7] 0.109 | [8] -0.128 | [9] 0.118 | [10] 0.123

MGST3 (UniProt O14880)
Sequence of UniProt O14880 (O14880 whole entry, looked up): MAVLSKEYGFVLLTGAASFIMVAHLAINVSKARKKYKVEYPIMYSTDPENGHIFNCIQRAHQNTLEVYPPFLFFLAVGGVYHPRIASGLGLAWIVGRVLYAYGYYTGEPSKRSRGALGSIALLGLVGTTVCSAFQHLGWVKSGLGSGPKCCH
inactive: [1] 0.007 | [2] 0.011 | [3] 0.008 | [4] 0.022 | [5] 0.011 | [6] -0.021 | [7] -0.054 | [8] -0.009 | [9] -0.035 | [10] 0.019

LSS (UniProt P48449)
inactive: [1] -0.023 | [2] 0.057 | [3] 0.001 | [4] 0.053 | [5] -0.005 | [6] 0.037 | [7] -0.006 | [8] -0.094 | [9] 0.019 | [10] 0

KIF4A (UniProt O95239)
inactive: [1] 0.015 | [2] -0.022 | [3] -0.042 | [4] 0.02 | [5] 0.022 | [6] 0.014 | [7] -0.033 | [8] -0.026 | [9] 0.031 | [10] -0.01

MFF isoform 2 (UniProt Q9GZY8)
inactive: [1] 0.006 | [2] -0.056 | [3] 0.021 | [4] -0.009 | [5] -0.014 | [6] -0.035 | [7] -0.005 | [8] 0.024 | [9] 0.037 | [10] 0.018

LIMK2 isoform 3 (UniProt P53671)
inactive: [1] -0.013 | [2] -0.038 | [3] -0.048 | [4] 0.062 | [5] 0.053 | [6] 0.016 | [7] 0.003 | [8] -0.002 | [9] 0.001 | [10] -0.031

MED16 (UniProt Q9Y2X0)
inactive: [1] 0.018 | [2] -0.033 | [3] 0.001 | [4] 0.019 | [5] -0.011 | [6] 0.008 | [7] -0.071 | [8] 0.01 | [9] -0.045 | [10] -0.001

LIG4 (UniProt P49917)
inactive: [1] 0.107 | [2] 0.014 | [3] -0.04 | [4] 0.028 | [5] 0.002 | [6] 0.024 | [7] -0.003 | [8] 0.009 | [9] -0.057 | [10] -0.001

MCMBP isoform 2 (UniProt Q9BTE3)
inactive: [1] 0.084 | [2] 0.027 | [3] 0.282 | [4] -0.168 | [5] -0.156 | [6] -0.051 | [7] -0.411 | [8] 0.024 | [9] 0.055 | [10] -0.016

MED17 (UniProt Q9NVC6)
inactive: [1] -0.017 | [2] 0.062 | [3] 0.019 | [4] 0.065 | [5] -0.017 | [6] 0.014 | [7] -0.055 | [8] -0.007 | [9] -0.03 | [10] -0.012

MED12 isoform 2 (UniProt Q93074)
inactive: [1] 0.007 | [2] -0.037 | [3] 0 | [4] 0.009 | [5] 0.008 | [6] 0.004 | [7] -0.025 | [8] -0.013 | [9] 0.011 | [10] -0.035

MLLT11 (UniProt Q13015)
Sequence of UniProt Q13015 (Q13015 whole entry, looked up): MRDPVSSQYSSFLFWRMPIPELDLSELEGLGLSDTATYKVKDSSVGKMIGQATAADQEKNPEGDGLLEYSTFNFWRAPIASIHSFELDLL
inactive: [1] 0.053 | [2] -0.018 | [3] -0.271 | [4] 0.063 | [5] -0.038 | [6] -0.018 | [7] -0.054 | [8] -0.372 | [9] 0.111 | [10] 0.044

MAP11 (UniProt Q8WVR3)
inactive: [1] 0.013 | [2] -0.018 | [3] -0.009 | [4] 0.006 | [5] 0.061 | [6] -0.004 | [7] 0.064 | [8] -0.135 | [9] 0.02 | [10] -0.02

MPP1 (UniProt Q00013)
Sequence of UniProt Q00013 (Q00013 whole entry, looked up): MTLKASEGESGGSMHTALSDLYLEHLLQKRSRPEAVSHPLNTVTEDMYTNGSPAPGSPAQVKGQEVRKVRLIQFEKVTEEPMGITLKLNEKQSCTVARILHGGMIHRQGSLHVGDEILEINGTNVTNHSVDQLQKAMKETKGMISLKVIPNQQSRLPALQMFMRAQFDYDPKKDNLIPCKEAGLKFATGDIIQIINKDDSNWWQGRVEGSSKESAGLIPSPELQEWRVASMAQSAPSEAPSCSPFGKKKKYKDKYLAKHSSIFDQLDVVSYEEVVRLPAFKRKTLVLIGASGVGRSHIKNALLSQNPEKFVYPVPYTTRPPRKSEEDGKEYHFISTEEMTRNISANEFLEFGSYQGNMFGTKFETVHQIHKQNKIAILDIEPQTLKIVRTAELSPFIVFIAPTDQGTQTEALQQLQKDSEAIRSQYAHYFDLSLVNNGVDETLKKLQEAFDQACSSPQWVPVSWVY
inactive: [1] 0.014 | [2] 0.017 | [3] -0.007 | [4] -0.008 | [5] -0.025 | [6] 0.014 | [7] -0.014 | [8] 0.003 | [9] 0.018 | [10] -0.007

KIF15 (UniProt Q9NS87)
Sequence of UniProt Q9NS87 (Q9NS87 whole entry, looked up): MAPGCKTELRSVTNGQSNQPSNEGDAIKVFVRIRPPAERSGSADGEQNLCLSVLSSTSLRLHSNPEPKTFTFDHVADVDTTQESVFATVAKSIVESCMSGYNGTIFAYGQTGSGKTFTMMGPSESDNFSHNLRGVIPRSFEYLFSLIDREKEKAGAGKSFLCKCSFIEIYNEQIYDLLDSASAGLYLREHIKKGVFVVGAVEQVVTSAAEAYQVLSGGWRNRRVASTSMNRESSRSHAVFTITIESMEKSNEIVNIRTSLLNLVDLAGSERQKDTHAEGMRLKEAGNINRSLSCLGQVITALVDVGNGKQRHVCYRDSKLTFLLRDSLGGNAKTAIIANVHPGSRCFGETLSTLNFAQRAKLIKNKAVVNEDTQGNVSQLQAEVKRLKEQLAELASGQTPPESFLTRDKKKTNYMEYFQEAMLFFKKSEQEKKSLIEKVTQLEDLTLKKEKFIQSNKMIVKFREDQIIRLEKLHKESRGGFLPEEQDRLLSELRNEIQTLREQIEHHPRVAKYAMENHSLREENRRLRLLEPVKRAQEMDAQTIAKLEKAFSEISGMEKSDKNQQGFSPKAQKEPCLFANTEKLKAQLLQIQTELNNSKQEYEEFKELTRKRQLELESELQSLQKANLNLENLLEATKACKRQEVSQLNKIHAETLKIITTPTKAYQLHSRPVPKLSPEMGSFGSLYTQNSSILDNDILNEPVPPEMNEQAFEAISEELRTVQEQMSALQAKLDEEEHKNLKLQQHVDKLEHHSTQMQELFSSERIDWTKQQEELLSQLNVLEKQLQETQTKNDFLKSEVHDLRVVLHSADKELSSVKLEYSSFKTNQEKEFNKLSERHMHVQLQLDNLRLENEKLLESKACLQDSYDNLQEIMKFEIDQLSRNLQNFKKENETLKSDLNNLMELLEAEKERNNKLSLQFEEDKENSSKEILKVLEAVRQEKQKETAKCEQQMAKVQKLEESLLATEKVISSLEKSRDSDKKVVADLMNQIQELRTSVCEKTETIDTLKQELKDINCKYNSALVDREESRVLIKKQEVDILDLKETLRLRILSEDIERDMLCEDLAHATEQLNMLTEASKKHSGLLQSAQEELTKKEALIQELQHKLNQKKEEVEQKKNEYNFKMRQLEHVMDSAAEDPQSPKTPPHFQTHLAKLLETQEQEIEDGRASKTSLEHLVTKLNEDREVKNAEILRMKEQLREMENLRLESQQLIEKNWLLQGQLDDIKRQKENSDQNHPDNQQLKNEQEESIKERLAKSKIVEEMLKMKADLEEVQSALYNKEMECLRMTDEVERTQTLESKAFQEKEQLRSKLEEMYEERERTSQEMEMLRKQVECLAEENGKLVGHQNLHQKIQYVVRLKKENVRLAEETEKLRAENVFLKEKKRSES
inactive: [1] 0.004 | [2] 0.025 | [3] -0.01 | [4] 0.011 | [5] -0.019 | [6] 0.048 | [7] -0.054 | [8] -0.04 | [9] -0.019 | [10] -0.012

KIF2A isoform 4 (UniProt O00139)
inactive: [1] -0.008 | [2] 0.02 | [3] -0.014 | [4] -0.007 | [5] -0.037 | [6] 0.001 | [7] -0.022 | [8] -0.02 | [9] -0.041 | [10] -0.026

MAD2L2 (UniProt Q9UI95)
inactive: [1] 0.173 | [2] 0.004 | [3] 0.209 | [4] -0.035 | [5] 0.035 | [6] -0.09 | [7] -0.101 | [8] 0.094 | [9] 0.102 | [10] 0.004

MGST1 (UniProt P10620)
inactive: [1] -0.041 | [2] -0.068 | [3] 0.016 | [4] -0.051 | [5] 0.024 | [6] -0.031 | [7] -0.036 | [8] -0.07 | [9] 0.089 | [10] 0.067

LAP3 (UniProt P28838)
Sequence of UniProt P28838 (P28838 whole entry, looked up): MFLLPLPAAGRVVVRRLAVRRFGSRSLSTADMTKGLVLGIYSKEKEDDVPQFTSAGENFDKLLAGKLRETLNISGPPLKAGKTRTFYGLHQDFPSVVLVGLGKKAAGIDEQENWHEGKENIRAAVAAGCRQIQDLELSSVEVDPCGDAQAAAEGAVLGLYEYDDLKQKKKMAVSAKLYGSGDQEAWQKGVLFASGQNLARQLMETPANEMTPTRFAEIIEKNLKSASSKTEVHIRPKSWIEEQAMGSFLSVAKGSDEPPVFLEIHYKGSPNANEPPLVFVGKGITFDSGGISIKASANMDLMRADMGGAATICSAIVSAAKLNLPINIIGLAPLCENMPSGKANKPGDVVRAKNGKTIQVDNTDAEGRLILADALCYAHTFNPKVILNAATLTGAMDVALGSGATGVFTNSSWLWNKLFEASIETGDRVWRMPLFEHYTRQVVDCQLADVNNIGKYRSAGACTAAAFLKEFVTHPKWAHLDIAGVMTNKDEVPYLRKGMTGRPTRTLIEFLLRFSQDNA
inactive: [1] -0.034 | [2] 0.08 | [3] 0.082 | [4] -0.022 | [5] 0.013 | [6] -0.026 | [7] -0.017 | [8] 0.027 | [9] 0.008 | [10] 0.061

MRPL46 (UniProt Q9H2W6)
inactive: [1] -0.027 | [2] -0.01 | [3] -0.039 | [4] -0.124 | [5] -0.069 | [6] 0.023 | [7] 0.089 | [8] -0.009 | [9] -0.064 | [10] 0.035

KLHL12 isoform 2 (UniProt Q53G59)
Sequence of UniProt Q53G59 (Q53G59 whole entry, looked up): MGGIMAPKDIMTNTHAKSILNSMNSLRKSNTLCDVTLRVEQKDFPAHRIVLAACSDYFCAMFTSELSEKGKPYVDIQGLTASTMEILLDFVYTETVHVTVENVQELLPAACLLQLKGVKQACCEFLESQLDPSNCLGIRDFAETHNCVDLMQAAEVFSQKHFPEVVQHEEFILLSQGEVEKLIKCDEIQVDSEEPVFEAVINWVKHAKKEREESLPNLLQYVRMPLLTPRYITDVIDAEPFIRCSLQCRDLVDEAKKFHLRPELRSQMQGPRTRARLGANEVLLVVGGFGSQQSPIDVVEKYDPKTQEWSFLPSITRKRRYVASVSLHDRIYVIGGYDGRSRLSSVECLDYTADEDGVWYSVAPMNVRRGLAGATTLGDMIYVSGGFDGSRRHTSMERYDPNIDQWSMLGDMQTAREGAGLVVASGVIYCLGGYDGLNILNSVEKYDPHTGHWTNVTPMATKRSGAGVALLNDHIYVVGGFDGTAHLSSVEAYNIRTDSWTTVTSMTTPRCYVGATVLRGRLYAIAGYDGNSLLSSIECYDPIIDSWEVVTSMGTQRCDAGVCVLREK
inactive: [1] -0.051 | [2] 0.021 | [3] 0.004 | [4] 0.053 | [5] 0.165 | [6] -0.134 | [7] 0.04 | [10] 0.046

KIF22 (UniProt Q14807)
inactive: [1] 0.012 | [2] -0.074 | [3] 0.076 | [4] -0.147 | [5] -0.007 | [6] -0.063 | [7] -0.123 | [8] 0.026 | [9] 0.05 | [10] 0.06

MAP4 (UniProt P27816)
inactive: [1] 0.001 | [2] -0.013 | [3] 0.031 | [4] -0.003 | [5] -0.001 | [6] 0.023 | [7] -0.002 | [8] -0.007 | [9] 0.003 | [10] 0.024

MORC2 (UniProt Q9Y6X9)
inactive: [1] 0.039 | [2] -0.05 | [3] -0.002 | [4] 0.015 | [5] -0.016 | [6] -0.001 | [7] -0.033 | [8] 0.006 | [9] -0.023 | [10] 0.034

From the supplement of paper PMC10849652
